In PubChem BioAssay (EPA / NIEHS) one finds outcome and AC50 data, which are given here for eight compounds.

Structures are written as SMILES. Results filed as inconclusive are left out. Calls of active or inactive are those of the source. The calls were made as follows, unless noted: active = hit-call score of the fitted dose curve at least 0.9, where 1 is the maximum; inconclusive = response in the unintended direction; inactive = score below 0.9.

Test [1] can be described thus: CLD_ACTIN_24hr: CellzDirect (CLD) Gene Expression Assay for Baseline Control (Actin) at 24 hours (AID 2283670). A digest of the protocol:
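Primary human hepatocytes dosed over multiple concentrations with 0.2% DMSO vehicle; actin mRNA measured at 24 h by qNPA chemiluminescence. Background control endpoint, fitted as gain of signal versus DMSO.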

Read-out in test [2]: glucuronosyltransferase (UGT1A1), UGT1A1 (gene 54658)
The test can be described thus: CLD_UGT1A1_6hr: CellzDirect (CLD) Gene Expression Assay for glucuronosyltransferase (UGT1A1) at 6 hours (AID 2283672). The method in brief:
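Primary human hepatocytes from two donor preparations, dosed with fresh solutions in 0.2% DMSO, harvested at 6 h. UGT1A1 mRNA measured by qNPA chemiluminescence; induction fitted upward versus DMSO.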

Read-out in test [3]: ABC Transporter (ABCB11), ABCB11 (gene 8647)
The test can be described thus: CLD_ABCB11_24hr: CellzDirect (CLD) Gene Expression Assay for ABC Transporter (ABCB11) at 24 hours (AID 2283674; active = hit-call score of the fitted dose curve at least 0.9, where 1 is the maximum; inactive = score below 0.9). The method in brief:
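Primary human hepatocytes were dosed daily for two days, with 0.2% DMSO vehicle. ABCB11 mRNA induction was measured at 24 hours by quantitative nuclease protection assay with chemiluminescence. Gain of signal was fitted relative to DMSO.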

A short description of test [4]: CLD_ACTIN_6hr: CellzDirect (CLD) Gene Expression Assay for Baseline Control (Actin) at 6 hours (AID 2283676).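 Also: active means increased actin mRNA relative to DMSO vehicle.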 A digest of the protocol: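 Primary human hepatocytes dosed with fresh chemical solutions (vehicle 0.2% DMSO), harvested at 6 h. Actin mRNA quantified by quantitative nuclease protection assay with chemiluminescent read-out, as background control relative to DMSO.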

Read-out in test [5]: Cytochrome P450 2B6 (Homo sapiens) (UniProt P20813)
Briefly: CLD_CYP2B6_6hr: CellzDirect (CLD) Gene Expression Assay for xenobiotic metabolism (CYP2B6) at 6 hours (AID 2283677).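 Also: actives raise CYP2B6 transcript above DMSO baseline so AC50 marks an inducer.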 The method in brief:
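Primary human hepatocytes dosed with chemicals at multiple concentrations, vehicle 0.2% DMSO; CYP2B6 mRNA induction measured 6 h after dosing by quantitative nuclease protection assay with chemiluminescence, gain of signal fitted relative to DMSO.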

Read-out in test [6]: Cytochrome P450 2C19 (Homo sapiens) (UniProt P33261)
The test can be described thus: CLD_CYP2C19_6hr: CellzDirect (CLD) Gene Expression Assay for xenobiotic metabolism (CYP2C19) at 6 hours (AID 2283678). The method in brief:
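Primary human hepatocytes from two donor preparations were dosed daily, with 0.2% DMSO as vehicle, and harvested 6 h after dosing. CYP2C19 mRNA induction was measured by qNPA chemiluminescence and fitted as gain of signal against DMSO.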

A short description of test [7]: CCTE_Padilla_ZF_144hpf_TERATOSCORE: (Legacy) CCTE's 144 Hour Post-fertilization zebrafish Assay Teratoscore, Padilla Lab (AID 2283679; active = hit-call score of the fitted dose curve at least 0.9, where 1 is the maximum; inactive = score below 0.9;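 as to AC50: zebrafish embryos with chorions exposed by immersion from 6-8 hpf to 5 dpf with daily renewal; teratogenicity score from eye scoring of death hatching and malformations at 144 hpf; higher score means more developmental defects relative to DMSO baseline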). The method in brief: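 Larvae scored by eye at 144 hpf for death, hatching and malformations after a day in clean Hanks'. Before that, daily-renewed exposure at 80 uM (0.4% DMSO, 26C) from roughly 6-8 hpf through 5 dpf, 4 embryos per chemical.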

Read-out in test [8]: Glyceraldehyde-3-phosphate dehydrogenase (Homo sapiens) (UniProt P04406)
Briefly: CLD_GAPDH_6hr: CellzDirect (CLD) Gene Expression Assay for Baseline Control (Glyceraldehyde 3-phosphate dehydrogenase) at 6 hours (AID 2283681).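 Also: active means increased signal relative to DMSO vehicle.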 A digest of the protocol: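 Primary human hepatocytes from two donor preparations, dosed at multiple concentrations with 0.2% DMSO vehicle; GAPDH mRNA measured 6 h after dosing by chemiluminescent quantitative nuclease protection assay (qNPA) on denatured lysates. Serves as background control; cytotoxicity annotated by morphology.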

Read-out in test [9]: Cytochrome P450 2B6 (Homo sapiens) (UniProt P20813)
Briefly: CLD_CYP2B6_24hr: CellzDirect (CLD) Gene Expression Assay for xenobiotic metabolism (CYP2B6) at 24 hours (AID 2283686). The method in brief:
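Primary human hepatocytes dosed daily for two days with fresh solutions, harvested at 24 hours; mRNA induction quantified by qNPA chemiluminescence, gain of signal vs 0.2% DMSO vehicle. Cytotoxicity annotated from phase-contrast morphology.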

Read-out in test [10]: Cytochrome P450 2C19 (Homo sapiens) (UniProt P33261)
Briefly: CLD_CYP2C19_24hr: CellzDirect (CLD) Gene Expression Assay for xenobiotic metabolism (CYP2C19) at 24 hours (AID 2283687).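 Also: activity means mRNA induction above DMSO vehicle baseline.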 The method in brief:
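Primary human hepatocytes (two donor preparations) dosed daily with fresh test chemical in 0.2% DMSO vehicle; CYP2C19 mRNA induction measured at 24 h by quantitative nuclease protection assay with chemiluminescence, fitted for gain of signal versus DMSO.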

Read-out in test [11]: ABC Transporter (ABCB11), ABCB11 (gene 8647)
Briefly: CLD_ABCB11_6hr: CellzDirect (CLD) Gene Expression Assay for ABC Transporter (ABCB11) at 6 hours (AID 2283675).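 Also: hits raise ABCB11 mRNA level so AC50 marks induction.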 A digest of the protocol: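 Human primary hepatocytes (two donor preparations) given fresh chemical daily at multiple concentrations, vehicle 0.2% DMSO. ABCB11 mRNA induction measured 6 h after dosing by qNPA chemiluminescence versus DMSO; cytotoxicity annotated from morphology.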

Read-out in test [12]: Broad substrate specificity ATP-binding cassette transporter ABCG2 (Homo sapiens) (UniProt Q9UNQ0)
The test can be described thus: CLD_ABCG2_24hr: CellzDirect (CLD) Gene Expression Assay for ABC Transporter (ABCG2) at 24 hours (AID 2283685). A digest of the protocol: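 Primary human hepatocytes were dosed daily with ToxCast chemicals at multiple concentrations (vehicle 0.2% DMSO). ABCG2 mRNA was measured at 24 h by qNPA chemiluminescence; induction was scored as gain of signal versus DMSO.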

Read-out in test [13]: xenobiotic metabolism (CYP1A1), CYP1A1 (gene 1543)
The test can be described thus: CLD_CYP1A1_24hr: CellzDirect (CLD) Gene Expression Assay for xenobiotic metabolism (CYP1A1) at 24 hours (AID 2283673). A digest of the protocol: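 Primary human hepatocytes dosed daily with fresh solutions in 0.2% DMSO vehicle. mRNA measured at 24 h by quantitative nuclease protection assay with chemiluminescence; gain-of-signal fit versus DMSO, with morphology-based cytotoxicity flags.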

Read-out in test [14]: xenobiotic metabolism (CYP1A2), CYP1A2 (gene 1544)
The test can be described thus: CLD_CYP1A2_24hr: CellzDirect (CLD) Gene Expression Assay for xenobiotic metabolism (CYP1A2) at 24 hours (AID 2283683). A digest of the protocol: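 Primary human hepatocytes from two donor preparations dosed daily with multiple concentrations of chemical, 0.2% DMSO vehicle. CYP1A2 mRNA at 24 h quantified by qNPA chemiluminescence; gain of signal analyzed relative to DMSO. Cytotoxicity flagged by phase-contrast morphology.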

Read-out in test [15]: sulfotransferase (SULT2A), SULT2A1 (gene 6822)
The test can be described thus: CLD_SULT2A_6hr: CellzDirect (CLD) Gene Expression Assay for sulfotransferase (SULT2A) at 6 hours (AID 2283669).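 Also: hits raise transcript level above the DMSO vehicle baseline.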 The method in brief:
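Primary human hepatocytes from two donor preparations were dosed daily with chemicals or 0.2% DMSO and harvested at 6 h. Transcript induction read by qNPA chemiluminescence, fitted for gain of signal relative to DMSO; morphology-based cytotoxicity annotated.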

Read-out in test [16]: ABC Transporter (ABCB1), ABCB1 (gene 5243)
Briefly: CLD_ABCB1_24hr: CellzDirect (CLD) Gene Expression Assay for ABC Transporter (ABCB1) at 24 hours (AID 2283684). The method in brief: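 Primary human hepatocytes, two donor preparations, dosed daily with fresh solutions; vehicle 0.2% DMSO; harvested at 24 h. ABCB1 mRNA measured by quantitative nuclease protection assay (chemiluminescence); morphology-based cytotoxicity annotated.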

Chain of Glyceraldehyde-3-phosphate dehydrogenase (Homo sapiens) (P04406 whole entry, looked up): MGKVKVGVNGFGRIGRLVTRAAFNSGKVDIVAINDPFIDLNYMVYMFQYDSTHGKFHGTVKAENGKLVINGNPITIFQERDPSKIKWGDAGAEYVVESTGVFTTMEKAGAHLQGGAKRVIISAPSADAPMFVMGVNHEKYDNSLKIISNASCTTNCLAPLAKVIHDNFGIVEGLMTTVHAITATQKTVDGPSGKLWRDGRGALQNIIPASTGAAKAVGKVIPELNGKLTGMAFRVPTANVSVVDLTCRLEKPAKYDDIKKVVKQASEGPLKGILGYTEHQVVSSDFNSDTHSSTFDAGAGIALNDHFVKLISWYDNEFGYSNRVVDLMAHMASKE
Chain of Cytochrome P450 2C19 (Homo sapiens) (P33261 whole entry, looked up): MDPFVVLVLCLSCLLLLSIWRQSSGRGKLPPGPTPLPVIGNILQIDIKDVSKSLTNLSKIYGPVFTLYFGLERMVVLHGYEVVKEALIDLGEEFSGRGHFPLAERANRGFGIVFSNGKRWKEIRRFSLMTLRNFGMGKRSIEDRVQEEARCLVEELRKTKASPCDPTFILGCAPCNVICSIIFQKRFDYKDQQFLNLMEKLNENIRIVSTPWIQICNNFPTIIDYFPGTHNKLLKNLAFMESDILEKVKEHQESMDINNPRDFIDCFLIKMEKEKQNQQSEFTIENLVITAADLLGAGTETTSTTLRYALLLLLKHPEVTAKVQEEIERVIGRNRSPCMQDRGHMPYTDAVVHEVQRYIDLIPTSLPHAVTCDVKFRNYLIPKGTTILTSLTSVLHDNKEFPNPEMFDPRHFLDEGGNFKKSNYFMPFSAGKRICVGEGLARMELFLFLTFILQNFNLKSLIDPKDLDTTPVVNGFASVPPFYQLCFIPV
Chain of Broad substrate specificity ATP-binding cassette transporter ABCG2 (Homo sapiens) (Q9UNQ0 whole entry, looked up): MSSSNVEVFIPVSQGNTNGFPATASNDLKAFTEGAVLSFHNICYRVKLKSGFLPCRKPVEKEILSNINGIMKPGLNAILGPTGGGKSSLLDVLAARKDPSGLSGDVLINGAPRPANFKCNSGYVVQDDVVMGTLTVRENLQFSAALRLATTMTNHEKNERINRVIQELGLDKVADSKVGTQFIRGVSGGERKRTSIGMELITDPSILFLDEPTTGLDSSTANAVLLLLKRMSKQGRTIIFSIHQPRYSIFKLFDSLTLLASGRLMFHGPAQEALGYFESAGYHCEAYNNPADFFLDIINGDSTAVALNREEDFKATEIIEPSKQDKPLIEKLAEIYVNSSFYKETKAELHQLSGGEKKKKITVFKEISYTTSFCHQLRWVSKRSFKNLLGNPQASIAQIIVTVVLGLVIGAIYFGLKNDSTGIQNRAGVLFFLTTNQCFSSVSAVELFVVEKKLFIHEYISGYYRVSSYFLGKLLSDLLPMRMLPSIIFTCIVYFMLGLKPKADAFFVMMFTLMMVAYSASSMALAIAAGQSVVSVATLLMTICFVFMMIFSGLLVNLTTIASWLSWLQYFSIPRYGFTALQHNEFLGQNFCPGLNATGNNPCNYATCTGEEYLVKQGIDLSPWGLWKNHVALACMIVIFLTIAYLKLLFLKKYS

Take `CNC(=O)ON=C(SC)C(=O)N(C)C`: the compound was called inactive in test [1], in [2], in test [3], in test [4], in [5] and in [6]. Moreover, the outcome in [7], in test [8], in test [9] and in test [10] was inactive.

As to `O=c1ccc(=O)[nH][nH]1`, the call in test [1], in test [2], in [11], in test [6], in [7] and in test [8] was inactive. Moreover, the compound was classed as inactive in test [12] and in test [10].

Consider `C[N+]1(C)CCCCC1`, for which the compound was called inactive in test [1], in [11], in test [4], in [5], in test [6] and in test [7]. In [12], the outcome was inactive.

Broadly, the AC50 is the midpoint of the concentration-response curve, whichever way the signal moves. With `CCCCOC(=O)[C@@H](C)Oc1ccc(Oc2ccc(C#N)cc2F)cc1`, the result in test [1], in test [2], in test [13], in test [3], in test [4] and in [5] was inactive. Moreover, the compound was classed as inactive in test [6], in test [8] and in test [10]. Moreover, in test [7], the AC50 is 2100 nM (active).

Regarding `C[Si](Cn1cncn1)(c1ccc(F)cc1)c1ccc(F)cc1`, the compound was called inactive in test [1], in test [2], in [11], in [4], in [8] and in test [12]. In addition, the AC50 is 32400 nM (active) in test [5], 9340 nM (active) in [7], 1890 nM (active) in [14] and 179 nM (active) in test [9].

On to `CON=C(C(=O)OC)c1ccccc1CON=C(C)c1cccc(C(F)(F)F)c1`, for which the result in test [15], in test [1], in [13], in test [3], in test [11] and in test [6] was inactive. For the same compound, the result in [12] and in test [10] was inactive. Moreover, the AC50 in test [5] was 10200 nM (active); in [7] it was 208 nM (active).

For `S=C1NCCN1`, the result in [1], in test [3], in test [11], in test [4], in test [5] and in test [7] was inactive. Besides, the result in [8], in [16], in test [12] and in [10] was inactive.

Regarding `CN(C)[C@@H]1C(=O)C(C(N)=O)=C(O)[C@@]2(O)C(=O)C3=C(O)c4c(O)cccc4[C@@](C)(O)[C@H]3[C@H](O)[C@@H]12`, the compound was classed as inactive in [1], in [3], in test [4], in [5], in test [6] and in test [7]. In addition, the call in [9] and in test [10] was inactive.
